Measured values as given in PubChem BioAssay (NCATS).
Records with an inconclusive call do not appear. The source made the active and inactive calls. The call rests on the fitted dose curve; in most records, active means well fitted inhibition curve with a large enough effect; inconclusive means small, poorly fitted or top-dose-only effect; inactive means flat fitted curve, though single readings scatter.

Experiment: qHTS for Inhibitors of Plasmodium falciparum (HB3) proliferation (AID 504318);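 further: 0% = DMSO vehicle and -100% = artemisinin control; nearly all actives have a fitted effect of over 60% in size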
Conditions: P. falciparum HB3 in erythrocytes, SYBR Green DNA, 72 h; series mostly up to 7.21 µM; activity change, negative = inhibition: at the top concentration
Description: Plasmodium falciparum is a virulent malarial parasite that kills 1-2 million people worldwide each year. Malaria not only inflicts tremendous suffering and morbidity on the human population, but has dramatically influenced the course of civilization with profound sociological and economic implications (Shah, S. 2010). Transmitted by mosquitoes, the sporozoite form of the parasite enters the blood stream to infect hepatocytes, where they become merozoites that infect red blood cells (erythrocytes). Within erythrocytes, merozoites begin a […] cycle of growth and division, after which the parasite is released to infect new red blood cells. Gametocytes, which form within erythrocytes as well, circulate in the bloodstream and are ingested by the mosquito, thereby completing the life cycle (see CDC website). To profile malarial lines for differential chemical responses and to identify inhibitors of malarial growth, an assay that measures P. falciparum growth and replication within erythrocytes was employed. This assay uses a DNA binding fluorescent dye (SYBR Green) to detect parasite DNA following cell lysis. Because mature erythrocytes lack DNA, only Plasmodium-derived DNA is detected. The P. falciparum line cp250, derived from a malarial isolate from Cambodia, (Mu, J., et al. 2010) was added to the panel of lines, Dd2, HB3, 7G8 and GB4 in this study. Laboratory of Assay Development and Screening Technology [ADST] and NIH Chemical Genomics Center [NCGC] Boston University, Chemistry Department, Center for Chemical Methodology and Library Development [CMLD-BU] NIH National Institute of Allergy and Infectious Diseases [NIAID]
ADST Assay Protocol Summary: The 1536-well SYBR Green viability assay was based on the method of Bennett et al (2004) and described previously in 1536-well format (Yuan J., et al. 2009). For screening 3 ul culture medium was dispensed into 1536 well black clear bottom plates (Aurora Biotechnologies) using a Multidrop Combi (Thermo Fisher Scientific Inc.), 23 nL compounds in DMSO were added by a pin transfer (Cleveland, P.H. and Koutz, P.J, 2005) using a pin tool-based delivery system (Kalypsys), and 5 ul of erythrocytes infected with P. falciparum one of five lines (cp250, Dd2, HB3, 7G8 or GB4, 0.3% parasitemia, 2.5% hematocrit final concentration) were added. The plates were incubated at 37C in a humidified incubator in 5% CO2 for 72 h, and 2 ul lysis buffer (20 mM Tris HCl, 10 mM EDTA, 0.16% saponin, 1.6% triton X, 10X SYBR Green I (supplied as 10,000X final concentration by Invitrogen) was added to each well. The plates were mixed for 25 sec with gentle shaking and incubated overnight at room temperature in the dark. The following morning, fluorescence intensity at 485(14) nm excitation and 535(25) nm emission wavelengths was measured on an EnVision (Perkin Elmer) plate reader. Plate reads were normalized relative to the control inhibitor (0.29 uM artemisinin) and vehicle (DMSO) wells present on each plate and then corrected by an algorithm using vehicle-only control plates at the beginning and end of the compound plate stack. References Shah, S. (2010). The Fever: how malaria has ruled humankind for 500,000 years. New York, Sarah Crichton Books. CDC web site, http://www.cdc.gov/malaria/about/biology/index.html Mu, J., Myers, R.A., Jiang, H., Liu, S., Ricklefs, S., Waisberg, M., Chotivanich, K., Wilairatana, P., Krudsood, S., White, N.J., et Plasmodium falciparum genome-wide scans for positive selection, recombination hot spots and resistance to antimalarial drugs Nature Genetics 2010, 42, pp 268-271 Bennett TN, Paguio, M., Gligorijevic, B., Seudieu, C., Kosar, A. D., Davidson, E., and Roepe, P. D. Novel, rapid, and inexpensive cell-based quantification of antimalarial drug efficacy Antimicrobial Agents Chemother. 2004, 48(5): pp 1807-10 Yuan J, Johnson RL, Huang RL, Wichterman J, Jiang HY, Hayton K, Fidock DA, Wellems TE, Inglese J, Austin CP, Su XZ. […]

Activity change, negative = inhibition, inactive:
CCOC(=O)C=CCCCC=CC(=O)c1ccccc1 0.432%
CCOC(=O)CN1C(=O)N[C@@H](c2ccccc2)[C@H](C(=O)OC)[C@H]1C -3.1%
COC(=O)C1=C(C(=O)OC)[C@@H]2N(C)c3ccccc3[C@@]23C[C@@H](CO)N=C3N1 5.03%
CCCCC1=CC2=C(c3ccco3)C(=O)C(C)(OC(=O)c3ccc(OC)cc3)C(=O)C2=CN1c1ccccc1 (stereo not given) -0.837%
COC(=O)C1=C(C(=O)OC)[C@@H]2N(C)c3ccccc3[C@@]23C[C@@H](C(=O)OC)N(S(=O)(=O)c2ccc(C)cc2)C3=N1 -4.22%
COC(=O)C1=C(C(=O)OC)[C@@H]2N(Cc3ccccc3)c3ccccc3[C@@]23C[C@@H](C(=O)OC)N(C(=O)c2ccco2)C3=N1 1.59%
COC(=O)C1=C(C)N(Cc2ccccc2)C(=O)N[C@H]1CCc1ccccc1 2.08%
COCC(=O)N1CCc2nc(-c3ccc(OC)cc3C)c3c(c2C1)CO[C@@H](c1ccccc1)C3 -0.913%
COC(=O)CCCC1=CC2=C(c3ccccc3)C(=O)C(C)(OC(=O)C3CCCC3)C(=O)C2=CN1CC1CC1 (stereo not given) -0.309%
CCCCC1=CC2=C(c3ccco3)C(=O)C(C)(OC(=O)c3ccc(OC)cc3)C(=O)C2=CN1CC(C)C (stereo not given) 2.94%
CC1(OC(=O)c2ccc(Cl)nc2)C(=O)C=C2C=C(C3CC3)OC=C2C1=O (stereo not given) 4.79%
Cc1ccccc1Nc1oc(-c2ccccc2)nc1-c1ccc(C(F)(F)F)cc1 6.24%
O=C1c2cc(Br)ccc2O[C@@H](c2ccc3c(c2)OCO3)[C@@H]1O -2.42%
COC(=O)CCCC1=CC2=C(c3ccccc3)C(=O)C(C)(OC(=O)C3CCCC3)C(=O)C2=CN1C1CC1 (stereo not given) -1.66%
COCCN1C(=O)N[C@@H](c2ccccc2)[C@@H](C(=O)OC)[C@H]1C -3.2%
COC(=O)CCCC1=CC2=CC(=O)C(C)(OC(=O)c3cccs3)C(=O)C2=CN1Cc1ccc2c(c1)OCO2 (stereo not given) -7.32%
COC/C=C/C1=CC2=CC(=O)C(C)(OC(=O)c3cnc4ccccc4n3)C(=O)C2=CN1Cc1ccccc1 (stereo not given) 1.72%
COC(=O)CCC(=O)OC1(C)C(=O)C2=CN(Cc3ccccc3)C(c3ccc(OC)cc3)=CC2=C(Br)C1=O (stereo not given) -4.15%
CCOC(=O)CNC(=O)O[C@@H]1C(=O)c2cc(OC)ccc2O[C@H]1c1ccc(OC)c(Br)c1 -13.6%
CCN1C(=O)N[C@@H](c2ccccc2)[C@H](C(C)=O)[C@H]1C 0.985%
COCCN1C(=O)N[C@@H](c2cccc(F)c2)C(C(C)=O)=C1C -1.01%
COC(=O)N[C@@H](c1cccc(C)c1)[C@]1(C(C)=O)CCCC1=O 7.66%
CCN1C(=O)NC(c2ccc(Br)cc2)C(C(=O)OC)=C1C (stereo not given) -0.897%
COC(=O)[C@@H]1[C@H](CCc2ccccc2)NC(=O)N(Cc2ccccc2)[C@H]1C 3.99%
CCCCC1=CC2=CC(=O)C(C)(OC(=O)CC)C(=O)C2=CN1C1CCCCC1 (stereo not given) -1.02%
COC(=O)C1=C(C)N(Cc2ccccc2)C(=O)N[C@H]1c1cccs1 -4.03%
COC[C@@H](O)[C@@H](OC)[C@H](OC)[C@H](Cc1c(OC)cc(OC)cc1OC)OC 7.26%
CCN1C(=O)N[C@H](c2ccccc2)C(C(C)=O)=C1C 7.04%
COC(=O)C1=C(C)N(Cc2ccccc2)C(=O)N[C@H]1c1cccc(F)c1 2%
CCOC(=O)CN1C(=O)N[C@@H](c2cccc(F)c2)C(C(=O)OC)=C1C -3.96%
CC1(OC(=O)CCc2ccccc2)C(=O)C=C2C=C(c3ccc(C#N)cc3)N(C3CCCCC3)C=C2C1=O (stereo not given) -6.45%
COC(=O)[C@@H]1[C@@H](C)N(Cc2ccccc2)C(=O)N[C@H]1c1ccccc1 3.75%
COC/C=C/C1=CC2=CC(=O)C(C)(OC(=O)c3cnc4ccccc4n3)C(=O)C2=CN1CCCOC(C)C (stereo not given) -0.155%
COC/C=C/C1=CC2=CC(=O)C(C)(OC(=O)c3cnc4ccccc4n3)C(=O)C2=CN1c1cccc(C#N)c1 (stereo not given) -3.99%
C=CC[C@]1(C(=O)OC)C=C[C@H](C)[C@@H](c2ccccc2)N1C(=O)C(F)(F)F -0.285%

Potency, inactive:
C=CC1=C2C=C(C3CC3)N(CCCCO)C=C2C(=O)C(C)(OC(=O)c2ccco2)C1=O (stereo not given)
COC(=O)CCCC1=CC2=CC(=O)C(C)(OC(=O)c3cccs3)C(=O)C2=CN1c1ccccc1 (stereo not given)
COC(=O)CC1c2ccccc2C=C(C)N1C(=O)OC (stereo not given)
CCCCC1=CC2=C(c3ccco3)C(=O)C(C)(OC(=O)c3ccc(OC)cc3)C(=O)C2=CN1CCCCO (stereo not given)
C=CCN1c2ccccc2[C@]23C[C@@H](C(=O)OC)N(C(=O)CC(C)C)C2=NC(C(=O)OC)=C(C(=O)OC)[C@H]13
